High-throughput results (PubChem BioAssay)
Rows were chosen to be rich in hits. Some 6% of all compounds tested hit in one or more screens of this group.
ERK AVP block – vasopressin-driven ERK pathway inhibition; HEK293-V1b, vasopressin-stimulated pERK AlphaScreen; Potency, µM (top dose mostly 57.5 µM), usual class: inhibitors; 0.99% of 72,000 active; AID 995; note: nearly all actives have a fitted effect of over 55% in size
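Overnight-seeded V1b-HEK293 cells in 1% FBS got compound, then vasopressin (25 nM final, 5 min, 37C), then lysis buffer. AlphaScreen detection of phospho-ERK; activity normalized to basal and full-stimulation controls.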
TSHR agonist – TSH receptor (human) agonism | P16473 | HEK293-CNG-TSHR cells (CNG channel as cAMP sensor), membrane potential dye, cAMP | Potency, µM (highest dose often 57.1 µM), most hits filed as activators | 0.48% of 73,000 active | AID 926; active = well fitted activation curve with a large enough effect in the main read-out, with a control signal flat, not every such curve was filed as active; inconclusive = small, poorly fitted or top-dose-only effect, or a change in a side signal; inactive = no such curve, though single readings can be large or run the other way; reference of the percent scale not stated here;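 note: the control signal comes from parental cells without the receptor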
Target sequence (P16473 whole entry, looked up): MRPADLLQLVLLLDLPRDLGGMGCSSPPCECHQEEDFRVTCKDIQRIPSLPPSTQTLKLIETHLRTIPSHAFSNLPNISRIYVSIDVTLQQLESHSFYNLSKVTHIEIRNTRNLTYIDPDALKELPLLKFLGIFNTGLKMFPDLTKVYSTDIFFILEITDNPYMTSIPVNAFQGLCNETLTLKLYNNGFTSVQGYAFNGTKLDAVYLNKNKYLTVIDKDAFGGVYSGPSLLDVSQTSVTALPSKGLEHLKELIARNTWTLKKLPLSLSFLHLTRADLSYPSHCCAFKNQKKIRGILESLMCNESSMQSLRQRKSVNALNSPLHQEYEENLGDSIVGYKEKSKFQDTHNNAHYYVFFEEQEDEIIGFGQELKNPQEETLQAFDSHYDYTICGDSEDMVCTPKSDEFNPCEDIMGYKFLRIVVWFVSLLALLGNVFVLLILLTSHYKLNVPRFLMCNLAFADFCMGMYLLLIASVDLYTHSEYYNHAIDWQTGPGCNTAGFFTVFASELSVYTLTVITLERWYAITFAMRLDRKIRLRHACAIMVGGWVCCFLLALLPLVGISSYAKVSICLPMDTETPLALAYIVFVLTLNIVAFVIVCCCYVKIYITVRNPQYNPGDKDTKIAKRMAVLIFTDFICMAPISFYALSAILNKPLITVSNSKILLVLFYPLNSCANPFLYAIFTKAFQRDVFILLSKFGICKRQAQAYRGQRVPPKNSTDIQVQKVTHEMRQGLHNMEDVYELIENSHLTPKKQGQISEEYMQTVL
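HEK 293 cells stably expressing TSHR and a cAMP-gated CNG channel; parental CNG-only cells as counterscreen. Cells preloaded 60 min with membrane potential dye plus 100 uM RO 20-1724, then compound 30 min; fluorescence read at 590 nm.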
HEK293 cAMP cs – raises cAMP in parental HEK293 cells, TSHR agonist counter-screen. parental HEK293 CNG cAMP sensor, membrane potential fluorescence. Potency, µM (titrated, usually from 57.1 µM), most hits filed as activators. 2.5% of 73,000 active. AID 938; note: nearly all actives have a fitted effect of over 55% in size
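Parental HEK 293 cells stably expressing a modified CNG channel (no TSHR) report cAMP rise as membrane depolarization. Membrane potential dye with 100 uM RO 20-1724 was loaded for 60 min at room temperature, then compound added for 30 min; fluorescence read at 590 nm.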
CRE Fsk mod – alters forskolin-stimulated CRE reporter signaling in CHO cells; CHO CRE-bla reporter (cAMP response element driving beta-lactamase), forskolin EC10, beta-lactamase ratio; 2.5% of 71,000 active; Potency, µM (doses to about 38.2 µM), most hits filed as activators; AID 662; active = well fitted activation curve with a large enough effect in the signal ratio, with a control signal flat, not every such curve was filed as active; inconclusive = small, poorly fitted or top-dose-only effect, or effect the other way, or a change in a side signal; the % refers to the signal ratio
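Modulation of forskolin signalling: compounds in titration series added with EC10 NKH 477 to CHO cells carrying a CRE-driven beta-lactamase reporter, 3 h, 37C. CCF4 FRET ratio (460/530 nm, ex 405 nm) gives %activity and AC50.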
Numbers stand for hits; - = inactive; ? = inconclusive; . = not tested or not shown; [ ] = another dose, or the depositor's remark. Unless noted, calls come from the whole dose curve; as a rule, active = well fitted curve in the direction sought with a large enough effect; inconclusive = small, poorly fitted or top-dose-only effect, or another doubt; inactive = no such curve, though single readings can be large; an effect the other way counts as inactive or inconclusive.

SMILES	ERK AVP block	TSHR agonist	HEK293 cAMP cs	CRE Fsk mod
Cc1cc(NC(=O)CC(C)(C)C)nc2c1c(=O)oc1ccccc12	-	.	-[2.29 µM]	2µM
COc1cccc(-c2nccc(NCc3ccccc3)n2)c1	10µM	?	?	-
O=C(c1ccc(C23CC4CC(CC(C4)C2)C3)o1)N1CCOCC1	-	13µM	-	?
CCn1c(=O)c2cc(C(=O)N3CCN(C(=O)c4ccco4)CC3)sc2c2ccccc21	?	-	-	4µM
CCNc1ncc2nc(C)c(=O)n(Cc3cccc(OC)c3)c2n1	?	-	-	10µM
CN1CC[C@@]2(CCCN(C(=O)c3cccn3C)C2)C1	-	-	-	-
c1ccc2[nH]c(CSc3nnc(-c4ccncc4)o3)nc2c1	-	-	-	4µM
COc1cccc(OC)c1-c1nnc(-c2cn(C)c3ccccc23)o1	-	?	20µM	-
Cc1nn(CCC(=O)O)c2nc(-c3cccnc3)cc(C(F)(F)F)c12	?	-	-	10µM
O=C(CSc1nc(Nc2ccccc2)nc(N2CCOCC2)n1)N1CCCC1	-	-	-	?
C[C@@H]1CC[C@H]2C(=O)O[C@H](CN=[N+]=[N-])CN2[C@@H]1c1ccc(Br)cc1	-[11.5 µM]	?	?	.
CC[C@]1(c2ccccc2)NC(=O)N(C)C1=O	-	.	-	-
O=C(CSc1nc(Nc2ccccc2)nc(N2CCOCC2)n1)N1CCc2ccccc21	-	.	-	4µM
CC(=O)C1=C(O)C=C(c2ccco2)CC1c1ccco1 (centres undefined)	-	?	16µM	-
COc1ccccc1NC(=O)CSc1nccc(=O)[nH]1	-	.	.	0.5µM
CC1CCC(C(=O)O)([C@H](Br)C(=O)O)CC1 (some centres undefined)	-[11.5 µM]	-[11.4 µM]	-[11.4 µM]	?
Cc1ccc(Cn2c(CN3CCOCC3)nc3c2c(=O)[nH]c(=O)n3C)cc1	-	-	-	-
CCN(CC)S(=O)(=O)c1cc(C(=O)Nc2nncs2)c(Cl)cc1Cl	32µM	.	-	?
Cc1noc(C)c1C(=O)N1CCC2(CCN(Cc3nccs3)CC2)CC1	-	-	-	-
COc1c(-c2coc3cc4c(cc3c2=O)CC(OC(C)=O)C(C)(C)O4)ccc2c1C=CC(C)(C)O2 (centres undefined)	16µM	.	.	.
CCC1Oc2ccc(C)cc2N(CC(=O)NCCCN2CCCCC2CC)C1=O (centres undefined)	-	-	-	-
Cc1c(C(=O)OCC(C)C)[nH]c2c1C(=O)CC(c1ccco1)C2 (centres undefined)	?	?	?	1.58µM
CCCCC(c1nnnn1C1CCCC1)N1CCN(C2CCCCC2)CC1 (centres undefined)	-	?	2.5µM	-
Cc1nc2ccccc2c2oc(C(=O)N3CCc4ccccc4C3)cc12	7.9µM	?	?	?
O=C1c2cccc([N+](=O)[O-])c2C(=O)N1c1ncn[nH]1	-[11.5 µM]	-[11.4 µM]	-[11.4 µM]	-[7.6 µM]
SMILES	ERK AVP block	TSHR agonist	HEK293 cAMP cs	CRE Fsk mod
CC(C)(C)c1ccc(-c2nc(C#N)c(NCc3ccncc3)o2)cc1	?	-	-	?
CCC(C)NC(=O)c1cn(C)c(=O)c2cc(OC)c(OC)cc12 (centres undefined)	-	-[11.4 µM]	-	3.2µM
Cn1cccc1C(=O)N1CCC[C@@]2(CCN(Cc3ccccc3)C2)C1	-	-	-	-
COc1ccccc1C(=O)Nc1cccc(-c2cn3ccsc3n2)c1	-	-	-	3.2µM
COC(=O)CCC(C)C1CCC2C3C(O)C[C@@H]4CC(O)CC[C@@]4(C)C3CC(O)[C@]12C (some centres undefined)	-	.	.	.
CCOc1ccc2nc(NC(=O)CSc3nnnn3C3CCCCC3)sc2c1	-	-	-	-
Clc1cc2c(c(CSC3=NCN(CC4CC4)CN3)c1)OCOC2	-[11.5 µM]	.	-[11.4 µM]	-[7.6 µM]
CN(C)Cc1ccccc1-c1nccc(NCc2cccs2)n1	-	?	25µM	-
C/C=C/COC(=O)c1[nH]c2c(c1C)C(=O)CC(c1ccco1)C2 (centres undefined)	-	?	?	1.26µM
c1ccc2nc3c(nc2c1)c1ccccc1n3CCN1CCOCC1	-	16µM	-	13µM
CCn1cc(C(=O)Nc2cccc(NC(C)=O)c2)c2cc(OC)c(OC)cc2c1=O	-	-	-	?
COc1cccc(NC(=O)c2oc3ccccc3c2NC(=O)c2ccc3c(c2)OCO3)c1	-	.	-	-
O=c1c(-c2cccs2)nc2cnc(Oc3cccc(Cl)c3)nc2n1C[C@H]1CCCO1	-	?	?	?
NNC(=O)c1ccc[n+](CCc2ccccc2)c1	-[11.5 µM]	-[11.4 µM]	-[11.4 µM]	-[7.6 µM]
Cc1ccc(S(=O)(=O)Nc2nc3ccccc3nc2NCc2ccco2)cc1	-	?	?	?
CN1CCN(c2ncc3nc(-c4ccccc4)c(=O)n(C4CC4)c3n2)CC1	-	?	?	?
Cc1noc(C)c1C(=O)OCC(=O)c1cc(C)n(Cc2ccccc2Cl)c1C	-	?	25µM	-
COc1cccc(-c2nccc(NCc3cccc(C)c3)n2)c1	-	?	?	-
COC(=O)c1ccccc1NC(=O)C1CC(=O)N(c2ccc(F)cc2)C1 (centres undefined)	-	?	25µM	-
CN1CCN(c2ccc3nc(-c4ccc5nc(-c6ccc(O)cc6)[nH]c5c4)[nH]c3c2)CC1	-[11.5 µM]	-[11.4 µM]	-[11.4 µM]	?
C/C(CC/C(C)=N/O)=N/O	-[11.5 µM]	-[11.4 µM]	-[11.4 µM]	-[7.6 µM]
CC(=O)OC[C@@H]1O[C@@H](O/N=C2/C[C@@H](O)[C@@H](O)[C@@H]3[C@@H]4C(=O)N(c5cccc(Oc6ccccc6)c5)C(=O)[C@H]4CC[C@@H]23)[C@H](OC(C)=O)[C@H](OC(C)=O)[C@@H]1OC(C)=O	-[11.5 µM]	-[11.4 µM]	-[11.4 µM]	.
CC1CN(S(=O)(=O)c2cn(C)c(=O)n(C)c2=O)CC(C)O1 (centres undefined)	.	40µM	-	-
CCCn1c(=O)[nH]c(=O)c2c1nc(-c1ccc3c(c1)OCCO3)n2CCN1CCOCC1	-	-	-	4µM
COc1ccccc1CNC(=O)c1cc2sccc2n1C	-	.	-	-
SMILES	ERK AVP block	TSHR agonist	HEK293 cAMP cs	CRE Fsk mod
O=C(CSc1nc2ccccc2[nH]1)Nc1ccc2c(c1)OCCO2	32µM	.	-	-
CCc1nc(NCCCn2ccnc2)c2oc3ccccc3c2n1	?	-	-	?
COC(=O)c1ccc(C(NC(=O)OCc2ccccc2)/C(C)=C/[C@@H](C)C(=O)N2CCN(C)CC2)cc1 (some centres undefined)	-	-	-	-
COC(=O)[C@@]1(Cc2ccccc2)[C@H]2c3cc(C(=O)N(C)C)n(Cc4ccc(S(C)(=O)=O)cc4)c3C[C@H]2CN1C(=O)c1ccccc1	-	?	16µM	?
c1ccc2c(c1)Cc1cc3cc4c(cc3nc1-2)OCO4	25.1µM	.	-	?
CCN(C)c1ccc(/C=N\n2nnnc2N)cc1	-	-	-	7.9µM
Cc1nc2ccccc2c2oc(C(=O)N3CCN(C(=O)c4ccco4)CC3)cc12	-	.	-	13µM
CCOC(=O)c1cc2c(C(F)(F)F)cc(-c3cccnc3)nc2o1	-	-	-	?
CC1CCC2C(=O)N3C(CCC(C)[C@@H]3c3ccc(-c4ccco4)cc3)C(=O)N2C1c1cccc(N2CCCC2=O)c1 (some centres undefined)	-[11.5 µM]	-[11.4 µM]	-[11.4 µM]	.
COC(=O)Cc1c(C)c2ccc(OC(=O)c3ccco3)cc2oc1=O	4µM	-	-	10µM
